Source: PubChem BioAssay (several laboratories)
Rows were chosen to be rich in hits. Some 3.2% of all compounds tested hit in one or more screens of this group.
Rtt109 Vps75: inhibitors of C. albicans Rtt109/Vps75 HAT, primary screen, biochemical, ThioGlo CoA-SH fluorescence, plate reader. purified Rtt109/Vps75, 4 h. inhibition, % at 34.9 µM. 330,000 tested, 0.16% active;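 active = inhibition of at least 50% in every replicate; inconclusive = best replicate reaches 50% inhibition but some replicates fall short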
dFosB activator: activators of delta FosB homodimer, primary screen, biochemical, fluorescence polarization, TAMRA-CDK5 oligo, single point | Protein FosB (Mus musculus), P13346 | purified delta FosB; percent of positive-control signal above neutral wells | activation, % at 25 µM | 340,000 tested, 0.99% active | AID 493131, 2011;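 active = mean activation above about 17%, with every replicate also reaching it, limit read from the data, passing the limit was not always enough; inconclusive = only one of the two conditions met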
esBAF inh: Bmi1 luciferase reporter increase in mESCs, primary screen, esBAF inhibitor project, mouse ES cells, Bmi1 luciferase knock-in, single point; 350,000 tested, 2% active; 24 h; 100% = twice the neutral-well signal; reporter increase, % at 12.5 µM; AID 602393, 2012; in the data active = activation above about 40%; inconclusive = no clear call, values can overlap the other calls;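 also: 0% = median of the plate's neutral control wells and 100% = double that signal; a rise in the Bmi1 reporter signal indicates esBAF inhibition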
DYRK1A inh: rat Dyrk1A kinase inhibitors, primary screen, biochemical, single point, plate reader; inhibition, % at 12.5 µM; 310,000 tested, 0.43% active; AID 504441, 2011; Dual specificity tyrosine-phosphorylation-regulated kinase 1A (Rattus norvegicus), Q63470; ADP-Glo luminescence, NFATc1 peptide; in the data active = inhibition above about 50%;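 also: plate controls were vehicle with enzyme for no effect and no enzyme for full effect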
SMARCA2 activ: SMARCA2 (BRM) function activators, primary screen, cell-based, luminescence, high throughput; activation, % at 9.1 µM; 370,000 tested, 1% active; AID 652017, 2013; MG213 cells, MMTV-luciferase reporter, dexamethasone, overnight; in the data active = activation above about 7.8%;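 also: 0% = vehicle wells and 100% = reference activator wells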
CDK5 inh: inhibitors of human CDK5/p35 kinase, primary screen, biochemical, single concentration. Cyclin-dependent kinase 5 (Homo sapiens) + Cyclin-dependent kinase 5 activator 1 (Homo …. Recombinant CDK5/p35, ADP-Glo luminescence, 60 min. inhibition, % at 10 µM. 330,000 tested, 0.01% active. AID 488839, 2010;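 active = highest replicate inhibition of at least 50% and at least 75% of replicates reaching 50%; inconclusive = only one of the two criteria met; inactive = both criteria failed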;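 also: plate controls were DMSO neutral control for no effect and GW8510 at 10 µM for full effect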
Active calls of the source: *.

How did c1ccc(-c2ccc(-n3ccnc3)cc2)cc1 do in these assays?
Rtt109 Vps75: 0; dFosB activator: -12; esBAF inh: 56*; SMARCA2 activ: 0; CDK5 inh: 3

Results for Cn1c(=O)[nH]c(=O)c2c1nc(NCc1ccccc1)n2Cc1ccc(F)cc1 ?
Rtt109 Vps75: 1; dFosB activator: 0; esBAF inh: 1; DYRK1A inh: -3; SMARCA2 activ: -2; CDK5 inh: 0

How did Clc1ccc(Nc2nc(-c3cccnc3)cs2)cc1 do in these assays?
Rtt109 Vps75: 1; dFosB activator: -2; esBAF inh: 54*; DYRK1A inh: 3; SMARCA2 activ: 6; CDK5 inh: 1

Results for CC(=O)Nc1ccc2nc(-c3ccc(Br)o3)[nH]c2c1 ?
Rtt109 Vps75: -19; dFosB activator: -7; DYRK1A inh: 7; SMARCA2 activ: 1; CDK5 inh: 1

What do the screens show for `CC(=O)c1ccc(NC(=O)c2noc(C(C)C)c2[N+](=O)[O-])cc1`?
Rtt109 Vps75: -5; dFosB activator: -9; DYRK1A inh: 1; SMARCA2 activ: 2; CDK5 inh: -4

Results for Cc1nn(CC(=O)Nc2ccc3c(c2)nc(CCN2CCCCC2)n3C)c(=O)c2ccccc12 ?
Rtt109 Vps75: -2; dFosB activator: 4; esBAF inh: -4; DYRK1A inh: -2; SMARCA2 activ: 2; CDK5 inh: -1

Results for Fc1ccc(CSc2ncnc3c2ncn3C2CCCCO2)cc1 (centres undefined) ?
Rtt109 Vps75: 1; dFosB activator: -14; DYRK1A inh: -3; SMARCA2 activ: 1; CDK5 inh: -1

What do the screens show for `COc1ccccc1/C=N/n1c(N)c(S(=O)(=O)c2cccs2)c2nc3ccccc3nc21`?
Rtt109 Vps75: 11; dFosB activator: 11; esBAF inh: 41*; DYRK1A inh: -3; SMARCA2 activ: -2; CDK5 inh: 0

What do the screens show for `O=C(NCC(=O)N1CCCC1)c1ccccc1F`?
Rtt109 Vps75: -7; dFosB activator: 7; esBAF inh: 48*; DYRK1A inh: -5; SMARCA2 activ: 1; CDK5 inh: 1

How did Cc1ccc2occ(/C=N/NC(=O)c3ccccc3Br)c(=O)c2c1 do in these assays?
Rtt109 Vps75: -3; dFosB activator: 3; esBAF inh: -18; DYRK1A inh: 5; SMARCA2 activ: 3; CDK5 inh: 1

What do the screens show for `COc1cccc(NC(=O)N(C)C[C@H]2Oc3ncc(/C=C/c4ccccc4)cc3C(=O)N([C@H](C)CO)C[C@@H]2C)c1`?
esBAF inh: 10

How did C[C@@H]1CN([C@H](C)CO)C(=O)CCCn2nncc2CO[C@@H]1CN(C)Cc1ccc(O)cc1 do in these assays?
esBAF inh: -9

What do the screens show for `COc1ccc(S(=O)(=O)Nc2ccc3c(c2)CC(=O)N([C@@H](C)CO)C[C@H](C)[C@@H](CN(C)C(=O)NC2CCCCC2)O3)cc1`?
esBAF inh: -2

What do the screens show for `c1ccc2c(-c3nc(-c4ccncc4)no3)cccc2c1`?
Rtt109 Vps75: 1; dFosB activator: -29; esBAF inh: 46*; DYRK1A inh: 2; SMARCA2 activ: 3; CDK5 inh: 1

How did CCOC(=O)c1cnn2c(C)cc(-c3ccccc3)nc12 do in these assays?
Rtt109 Vps75: -15; dFosB activator: 2; DYRK1A inh: 0; SMARCA2 activ: 7.9*; CDK5 inh: -2

What do the screens show for `CO[C@H]1CN(C)C(=O)c2ccc(NC(=O)C3CCOCC3)cc2OC[C@@H](C)N(C)C[C@H]1C`?
esBAF inh: 1

Results for Cc1ccc(OCCCn2c(=O)sc3ccccc32)cc1 ?
Rtt109 Vps75: 3; dFosB activator: -8; esBAF inh: 15; DYRK1A inh: 17; SMARCA2 activ: 0; CDK5 inh: 1
